39 compounds from PubChem BioAssay can be followed below.

Structures are written as SMILES. “And” between values parts separate entries of the source, which are not always exact repeats. Equal entries are not always repeated. Unmarked numbers belong to inactive results. The source made the active and inactive calls. Rule as the data show it, unless noted: active = inhibition above about 33%; inactive = the rest.

For the first assay, the target named is Steroidogenic factor 1 (Homo sapiens) (UniProt Q13285). In words: inverse agonism at SF1 nuclear receptor – cell-based, luminescence, high throughput, counter-screen for LRH-1 inverse agonist project (AID 651614; in the data active = inhibition above about 44%;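 also: cells cotransfected with StAR promoter reporter and SF1 expression vector; 0% = vehicle on cells with receptor and 100% = vehicle on cells lacking receptor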). The conditions noted are these: cell-based SF1 luciferase reporter, at 3.6 µM, hits give high values. For orientation: A counterscreen serves to expose hits that act by an unwanted route or on another target.
Steroidogenic factor 1 (Homo sapiens), sequence (Q13285 whole entry, looked up): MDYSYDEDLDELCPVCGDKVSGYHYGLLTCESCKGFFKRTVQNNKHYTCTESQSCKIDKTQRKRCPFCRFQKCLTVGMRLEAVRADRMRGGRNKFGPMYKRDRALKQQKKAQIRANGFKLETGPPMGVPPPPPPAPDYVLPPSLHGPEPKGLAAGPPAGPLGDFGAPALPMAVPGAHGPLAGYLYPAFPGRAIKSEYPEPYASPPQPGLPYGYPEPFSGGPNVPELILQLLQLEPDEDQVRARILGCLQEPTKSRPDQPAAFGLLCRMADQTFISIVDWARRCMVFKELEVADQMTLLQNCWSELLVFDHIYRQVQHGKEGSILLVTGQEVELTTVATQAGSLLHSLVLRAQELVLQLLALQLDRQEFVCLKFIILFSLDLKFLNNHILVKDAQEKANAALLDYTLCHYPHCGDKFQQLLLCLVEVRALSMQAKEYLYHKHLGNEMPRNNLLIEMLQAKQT
As for `COc1cc(C(=O)Nc2ccccc2N2CCN(S(C)(=O)=O)CC2)cc(OC)c1OC`, the inhibition is 34%.

As for `O=C(NCC1CCCO1)c1ccc(NC(=O)c2cccc([N+](=O)[O-])c2)cc1` (stereo not drawn), the inhibition is 54% (active).

Consider `CCn1c2ccccc2c2cc(C3C(C#N)=C(N)Oc4n[nH]c(COC)c43)ccc21` (stereo not drawn), for which the inhibition was 51.7% (active).

For the compound `COc1ccc(CCNC(=O)CSc2nc3[nH]ncc3c(=O)n2-c2ccccc2Br)cc1OC`, the inhibition was 43.1% (active).

`C[n+]1c2cc(N)ccc2cc2ccc(N)cc21`: the inhibition was 79.5% (active) and 66.7% (active).

As to `O=C(COc1ccc(F)c(Cl)c1)Nc1ccc(N2CCOCC2)cc1`, the inhibition is 39%.

For the compound `CN(C)c1ccc(C=c2c3ccccc3n3c2cc(-c2ccc(Cl)cc2)[n+]3C)cc1`, the inhibition is 69% (active).

Take `O=C(C(Cl)c1ccccc1)N1CCCC1` (stereo not drawn): the inhibition is 44.9% (active).

Regarding `O=C(Nc1ccc2oc(-c3ccncc3)nc2c1)c1ccc([N+](=O)[O-])o1`, the inhibition is 66.2% (active).

For `CC(=O)Nc1ccc(NC(=O)CSc2ccc(-c3ccc(-n4ccnc4)cc3)nn2)cc1`, the inhibition is 53% (active).

As for `Nc1ccc(Br)c2cccnc12`, the inhibition was 24.8%.

`CC1CC(C)CN(c2cc(N(C)CCO)c([N+](=O)[O-])c3nonc23)C1` (stereo not drawn): the inhibition was 63.6% (active).

In the case of `Cc1cc(C)c2sc(NC(=O)c3ccc([N+](=O)[O-])o3)nc2c1`, the inhibition is 53.5% (active).

Consider `Cc1c([N+](=O)[O-])cc(C(=O)Nc2ccc(Cc3ccncc3)cc2)cc1[N+](=O)[O-]`, for which the inhibition was 45% (active).

For the compound `O=C(CCl)Nc1ccc(N2CCCCCC2)cc1`, the inhibition was 51.3% (active).

As to `COc1ccc(Cc2c(-c3cccc(Cl)c3)nc3cc(C)c(Br)c(C)n23)c(C)c1`, the inhibition is 36.9%.

With `N#Cc1cc(Br)ccc1N=C1CCCN1c1ccccc1`, the inhibition was 42.6%.

For the compound `CCCOc1ccc(Cn2cnc3ccccc32)cc1`, the inhibition is 52.4% (active).

As for `COc1ccc(-n2c(/C=C(\C)O)nc(=O)c3c(C)cc(C)nc32)cc1`, the inhibition is 37.2%.

Turning to `CC1CCCN(c2cc(N(C)CCO)c([N+](=O)[O-])c3nonc23)C1` (stereo not drawn), the inhibition is 43.2% (active).

For `Cc1nc2ccccc2n1/N=C/c1ccc([N+](=O)[O-])o1`, the inhibition is 68.1% (active).

On to `COC(=O)c1ccc(NC(=O)CSc2nnc(C)n2CC2CCCO2)cc1` (stereo not drawn), for which the inhibition was 40.7%.

With `CC(=O)Nc1ccc(C2=CC(=O)CC(C)(C)C2)cc1`, the inhibition was 55.8% (active).

Regarding `O=C(NCCN1C(=O)S/C(=C\c2ccc(OC(F)F)cc2)C1=O)c1cnccn1`, the inhibition was 33.1%.

Regarding `CCCn1c(=NC(=O)CCS(=O)(=O)c2ccccc2)sc2cc(S(N)(=O)=O)ccc21`, the inhibition was 31.1%.

With `COc1cc2c(cc1OC)CN(C(=O)Cn1ccccc1=O)CC2`, the inhibition is 57.1% (active).

As for `Cn1c(SCC(=O)Nc2ccc(N3CCOCC3)cc2)nnc1-c1ccccc1`, the inhibition was 47.5% (active).

As to `Cn1cccc1C(=O)OCC(=O)NCCCc1ccccc1`, the inhibition was 44.4% (active).

As to `N#CC1=C(N)C(C#N)(C#N)[C@H](c2c(F)cccc2F)[C@H]2CC3(CC=C12)OCCO3`, the inhibition is 54% (active).

As to `COc1cc2c(cc1OC)CN(C(=O)c1ccc([N+](=O)[O-])o1)CC2`, the inhibition was 64.4% (active).

In the case of `COc1ccc(-c2cc(NC=O)c3ncc(-c4ccc(OC)c(OC)c4)n3c2)c(OC)c1`, the inhibition is 62% (active).

Turning to `O=C(COC(=O)C1CC(=O)N(Cc2ccccc2)C1)Nc1ccc2c(c1)OCO2` (stereo not drawn), the inhibition is 54.8% (active).

Turning to `O=C(Nc1nc2c(Cl)cccc2s1)c1ccc([N+](=O)[O-])o1`, the inhibition is 62.2% (active).

As for `O=C(CSC1=NCCS1)N1CCN(c2ccc(Cl)cc2)CC1`, the inhibition was 53.3% (active).

In the case of `COC(=O)c1ccc(NC(=O)COc2cccc(-n3cnnn3)c2)cc1`, the inhibition is 32.5%.

As for `Cn1c(SCC(=O)Nc2ccc(N3CCOCC3)cc2)nnc1-c1ccco1`, the inhibition is 49.4% (active).

As for `CCS(=O)(=O)N1Cc2cc(C(=O)NCC3CC3)nc(-c3cccc(-c4cccnc4)c3)c2[C@@H]1CCO`, the inhibition was 41.8%.

As for `CCn1c2ccccc2c2cc(/C=N/n3cn[nH]c3=S)ccc21`, the inhibition is 34.3%.

Regarding `CCOc1ccc(C(C)=O)cc1COC(=O)c1cc([N+](=O)[O-])ccc1N1CCOCC1`, the inhibition is 55.5% (active).

System in a further assay: not listed separately
Put plainly: compounds suppressing VP16-driven luciferase signal – cell-based, luminescence, high throughput, counter-screen for LRH-1 inverse agonist project (AID 651615). As to conditions: Gal4-VP16 luciferase reporter cells, at 3.6 µM, hits give high values.
In the case of `COc1cc(C(=O)Nc2ccccc2N2CCN(S(C)(=O)=O)CC2)cc(OC)c1OC`, the inhibition is -2.73%.

As for `O=C(NCC1CCCO1)c1ccc(NC(=O)c2cccc([N+](=O)[O-])c2)cc1` (stereo not drawn), the inhibition is -2.03%.

With `CCn1c2ccccc2c2cc(C3C(C#N)=C(N)Oc4n[nH]c(COC)c43)ccc21` (stereo not drawn), the inhibition is 14.3%.

In the case of `COc1ccc(CCNC(=O)CSc2nc3[nH]ncc3c(=O)n2-c2ccccc2Br)cc1OC`, the inhibition was -2.5%.

On to `C[n+]1c2cc(N)ccc2cc2ccc(N)cc21`, for which the inhibition was 95.3% (active) and 92.1% (active).

On to `O=C(COc1ccc(F)c(Cl)c1)Nc1ccc(N2CCOCC2)cc1`, for which the inhibition is 3.92%.

In the case of `CN(C)c1ccc(C=c2c3ccccc3n3c2cc(-c2ccc(Cl)cc2)[n+]3C)cc1`, the inhibition is 86.3% (active).

For the compound `O=C(C(Cl)c1ccccc1)N1CCCC1` (stereo not drawn), the inhibition was -16.8%.

As for `O=C(Nc1ccc2oc(-c3ccncc3)nc2c1)c1ccc([N+](=O)[O-])o1`, the inhibition was -13.7%.

With `CC(=O)Nc1ccc(NC(=O)CSc2ccc(-c3ccc(-n4ccnc4)cc3)nn2)cc1`, the inhibition was -5.42%.

Turning to `Nc1ccc(Br)c2cccnc12`, the inhibition is -9.28%.

With `CC1CC(C)CN(c2cc(N(C)CCO)c([N+](=O)[O-])c3nonc23)C1` (stereo not drawn), the inhibition was -3.82%.

Consider `Cc1cc(C)c2sc(NC(=O)c3ccc([N+](=O)[O-])o3)nc2c1`, for which the inhibition is -7.08%.

Turning to `Cc1c([N+](=O)[O-])cc(C(=O)Nc2ccc(Cc3ccncc3)cc2)cc1[N+](=O)[O-]`, the inhibition was -0.27%.

`O=C(CCl)Nc1ccc(N2CCCCCC2)cc1`: the inhibition was -8.63%.

`COc1ccc(Cc2c(-c3cccc(Cl)c3)nc3cc(C)c(Br)c(C)n23)c(C)c1`: the inhibition was -4.66%.

On to `N#Cc1cc(Br)ccc1N=C1CCCN1c1ccccc1`, for which the inhibition was 0.34%.

Regarding `CCCOc1ccc(Cn2cnc3ccccc32)cc1`, the inhibition was 27.3%.

Turning to `COc1ccc(-n2c(/C=C(\C)O)nc(=O)c3c(C)cc(C)nc32)cc1`, the inhibition was 16.7%.

Regarding `CC1CCCN(c2cc(N(C)CCO)c([N+](=O)[O-])c3nonc23)C1` (stereo not drawn), the inhibition was 14.8%.

Consider `Cc1nc2ccccc2n1/N=C/c1ccc([N+](=O)[O-])o1`, for which the inhibition is 15%.

In the case of `COC(=O)c1ccc(NC(=O)CSc2nnc(C)n2CC2CCCO2)cc1` (stereo not drawn), the inhibition is -3.65%.

In the case of `CC(=O)Nc1ccc(C2=CC(=O)CC(C)(C)C2)cc1`, the inhibition was -10.9%.

On to `O=C(NCCN1C(=O)S/C(=C\c2ccc(OC(F)F)cc2)C1=O)c1cnccn1`, for which the inhibition is 14.9%.

Turning to `CCCn1c(=NC(=O)CCS(=O)(=O)c2ccccc2)sc2cc(S(N)(=O)=O)ccc21`, the inhibition was -13.8%.

As for `COc1cc2c(cc1OC)CN(C(=O)Cn1ccccc1=O)CC2`, the inhibition is 6.2%.

Take `Cn1c(SCC(=O)Nc2ccc(N3CCOCC3)cc2)nnc1-c1ccccc1`: the inhibition is -12.2%.

For the compound `Cn1cccc1C(=O)OCC(=O)NCCCc1ccccc1`, the inhibition was -22%.

With `N#CC1=C(N)C(C#N)(C#N)[C@H](c2c(F)cccc2F)[C@H]2CC3(CC=C12)OCCO3`, the inhibition is 17.2%.

As for `COc1cc2c(cc1OC)CN(C(=O)c1ccc([N+](=O)[O-])o1)CC2`, the inhibition is 7.13%.

With `COc1ccc(-c2cc(NC=O)c3ncc(-c4ccc(OC)c(OC)c4)n3c2)c(OC)c1`, the inhibition is 2.18%.

In the case of `O=C(COC(=O)C1CC(=O)N(Cc2ccccc2)C1)Nc1ccc2c(c1)OCO2` (stereo not drawn), the inhibition is -9.97%.

`O=C(Nc1nc2c(Cl)cccc2s1)c1ccc([N+](=O)[O-])o1`: the inhibition is -6.76%.

For `O=C(CSC1=NCCS1)N1CCN(c2ccc(Cl)cc2)CC1`, the inhibition was 18.2%.

For `COC(=O)c1ccc(NC(=O)COc2cccc(-n3cnnn3)c2)cc1`, the inhibition was -9.98%.

`Cn1c(SCC(=O)Nc2ccc(N3CCOCC3)cc2)nnc1-c1ccco1`: the inhibition is -17.8%.

For `CCS(=O)(=O)N1Cc2cc(C(=O)NCC3CC3)nc(-c3cccc(-c4cccnc4)c3)c2[C@@H]1CCO`, the inhibition is -27.8%.

For the compound `CCn1c2ccccc2c2cc(/C=N/n3cn[nH]c3=S)ccc21`, the inhibition is -3.24%.

In the case of `CCOc1ccc(C(C)=O)cc1COC(=O)c1cc([N+](=O)[O-])ccc1N1CCOCC1`, the inhibition is 7.41%.

The inhibition is the change of the read-out against control, counted positive when it falls.
